# Source: the supplement of paper PMC12532568
# Structures can show the parent of a compound that is named as a salt.
# System: Danio rerio larvae Tg(actc1b:ZsGreen-LC3), 3 dpf
# Test: LC3 puncta relative area vs vehicle, without NH4Cl (log2 fold change); higher = more autophagosomes
# Details: 10 µM; treatment time 16 h; NH4Cl: none
# Method: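 Transgenic Tg(actc1b:ZsGreen-map1lc3) zebrafish larvae (2 dpf) were treated for 16 h with Tocris library compounds at 10 µM (n = 12 larvae per compound). Skeletal-muscle LC3 puncta area relative to body area was measured by high-content confocal imaging before and after 4 h of 100 mM NH4Cl (autophagic flux), normalised to vehicle (DMSO), and reported as log2 fold change.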
row,SMILES,LC3 puncta (log2)
1,O=C(O)C1=CCNCC1 [Isoguvacine hydrochloride],0.169
2,CC(C)(Oc1ccc(Cl)cc1)C(=O)O [Clofibric acid],0.448
3,Nc1nc2ccc(OC(F)(F)F)cc2s1 [Riluzole],0.289
4,N=C(N)SCCc1c[nH]cn1 [Imetit dihydrobromide],0.595
5,Cc1ccc2c(c1)c1c3n2CCNC3CCC1 (stereo not given) [Pirlindole mesylate],0.028
6,S=C(S)N1CCCC1 [Pyrrolidinedithiocarbamate ammonium],0.439
7,CC(=O)NCC(=O)N[C@H](CCC(=O)O)C(=O)O [N-Acetylglycyl-D-glutamic acid],-0.0216
8,NC(N)=NC(N)=Nc1cccc(Cl)c1 [m-Chlorophenylbiguanide hydrochloride],0.136
9,COc1cc(N)c(Cl)cc1C(=O)OCCCN1CCCCC1,-0.0084
10,CC(=O)N1CCN(C)CC1 [1-Acetyl-4-methylpiperazine hydrochloride],0.18
11,OCCN(CCO)c1nc(N2CCCCC2)c2nc(N(CCO)CCO)nc(N3CCCCC3)c2n1 [Dipyridamole],-0.714
12,NC(=O)OCC(COC(N)=O)c1ccccc1 [Felbamate],-0.737
13,"O=C(O)c1cc(=O)c2c(Cl)cc(Cl)cc2[nH]1 [5,7-Dichlorokynurenic acid]",-0.0706
14,O=C(/C=C/c1ccc(O)c(O)c1)O[C@H](Cc1ccc(O)c(O)c1)C(=O)O [Rosmarinic acid],0.0606
15,CCc1nc(N)nc(N)c1-c1ccc(Cl)cc1 [Pyrimethamine],0.169
16,O=C(O)c1cccnc1C(=O)O [Quinolinic acid],0.278
17,O=C1c2ccccc2CCC1CNCCc1ccc(O)cc1 (stereo not given) [HEAT hydrochloride],0.103
18,O=C(O)C=C1CCCc2ccccc2C1O (stereo not given),0.299
19,CC1=NN(c2ccccc2)C(=O)C1 [Edaravone],0.377
20,CCOC(=O)C1=C(C)NC(C)=C(C(=O)OC)C1c1cccc([N+](=O)[O-])c1 (stereo not given) [Nitrendipine],0.107

row,SMILES,LC3 puncta (log2)
1,CC(C)NC[C@@H](O)COc1cccc2ccccc12 [(R)-(+)-Propranolol hydrochloride],0.00434
2,CCCCCCN(CCCCCC)C(=O)Cc1c(-c2ccc(Cl)cc2)[nH]c2ccc(Cl)cc12,0.364
3,CC(C)NCC(O)COc1cccc2ccccc12 (stereo not given) [Propranolol hydrochloride],0.0203
4,C=C1C(=O)O[C@H]2[C@H]1CC/C(C)=C/CC[C@@]1(C)O[C@@H]21 [Parthenolide],0.0168
5,NCC(O)(CS(=O)(=O)O)c1ccc(Cl)cc1 (stereo not given) [2-Hydroxysaclofen],0.46
6,CC(Cc1ccc(O)c(O)c1)(NN)C(=O)O [(S)-(-)-Carbidopa],0.0108
7,O=C(NCCCN1CCCCCC1)C(c1ccccc1)C1CCCCC1 (stereo not given),0.0552
8,NC(C(=O)O)c1cc(O)cc(O)c1 (racemic),0.194
9,CC(C)[N+]1(C)[C@@H]2CC[C@H]1C[C@@H](OC(=O)C(CO)c1ccccc1)C2 (stereo not given in full) [Ipratropium bromide],-0.65
10,Brc1c(NC2=NCCN2)ccc2nccnc12,0.438
11,COc1cc2c(CCNC(C)=O)c[nH]c2cc1Cl [6-Chloromelatonin],-0.363
12,CCCCCCN(CCCCCC)C(=O)Cc1c(-c2ccc(F)cc2)[nH]c2ccccc12,0.084
13,C/N=C(/NC#N)NCCSCc1csc(NC(=N)N)n1 [Tiotidine],0.383
14,"COC(=O)/C=C/c1cc(O)ccc1O [Methyl 2,5-dihydroxycinnamate]",0.0626
15,COc1ccccc1N1CCN(CC(O)COc2cccc3ccccc23)CC1 (stereo not given) [Naftopidil dihydrochloride],-0.0568
16,CCN(CC)CCOCCOC(=O)C1(c2ccccc2)CCCC1 [Carbetapentane citrate],-0.0165
17,NS(=O)(=O)c1cc2c(cc1Cl)NC(C1CC3C=CC1C3)NS2(=O)=O (stereo not given) [Cyclothiazide],-0.147
18,C1COC(NC(C2CC2)C2CC2)=N1 [Rilmenidine hemifumarate],0.278
19,Fc1ccc(C(c2ccc(F)cc2)N2CCN(C/C=C/c3ccccc3)CC2)cc1 [Flunarizine dihydrochloride],0.219
20,NC(=O)CCCCn1ccc(NC(N)=NCC(F)(F)F)n1,0.486
